Source: PubChem BioAssay
The full list was thinned out, with hits kept by preference.
GPT2 inh: GPT2 alanine aminotransferase inhibition; Q8TD30; 100,000 tested, 0.25% active; Recombinant GPT2, coupled pyruvate oxidase/HRP Amplex Red fluorescence; Potency, µM (top dose mostly 57.7 µM), for inactives: at the highest dose activity change, negative = inhibition, usual class: inhibitors; active means well fitted inhibition curve with a large enough effect; inconclusive means small, poorly fitted or top-dose-only effect; further: on the % scale 0 is the no-effect control and ±100 the full control effect; nearly all actives have a fitted effect of over 60% in size
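Fluorescence read-out: pyruvate from GPT2 turnover coupled to pyruvate oxidase, HRP and Amplex Red (0.2mM ThPP, 0.2U/mL PO and HRP, 50uM Amplex final). Substrates 250uM a-KG, 2mM L-alanine; enzyme 10ng/uL; 30 min RT.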
NPR1 antag: antagonists of human natriuretic peptide receptor Npr1; P16066; HEK293 hNpr1 GloSensor cGMP, ANP-stimulated luminescence; Potency, µM (series often up to 46.3 µM), without a hit: top-dose activity change, negative = inhibition, most hits filed as inhibitors; 76,000 tested, 1.6% active; further: on the % scale 0 is the no-effect control and ±100 the full control effect; nearly all actives have a fitted effect of over 60% in size
Target sequence (P16066 whole entry, looked up): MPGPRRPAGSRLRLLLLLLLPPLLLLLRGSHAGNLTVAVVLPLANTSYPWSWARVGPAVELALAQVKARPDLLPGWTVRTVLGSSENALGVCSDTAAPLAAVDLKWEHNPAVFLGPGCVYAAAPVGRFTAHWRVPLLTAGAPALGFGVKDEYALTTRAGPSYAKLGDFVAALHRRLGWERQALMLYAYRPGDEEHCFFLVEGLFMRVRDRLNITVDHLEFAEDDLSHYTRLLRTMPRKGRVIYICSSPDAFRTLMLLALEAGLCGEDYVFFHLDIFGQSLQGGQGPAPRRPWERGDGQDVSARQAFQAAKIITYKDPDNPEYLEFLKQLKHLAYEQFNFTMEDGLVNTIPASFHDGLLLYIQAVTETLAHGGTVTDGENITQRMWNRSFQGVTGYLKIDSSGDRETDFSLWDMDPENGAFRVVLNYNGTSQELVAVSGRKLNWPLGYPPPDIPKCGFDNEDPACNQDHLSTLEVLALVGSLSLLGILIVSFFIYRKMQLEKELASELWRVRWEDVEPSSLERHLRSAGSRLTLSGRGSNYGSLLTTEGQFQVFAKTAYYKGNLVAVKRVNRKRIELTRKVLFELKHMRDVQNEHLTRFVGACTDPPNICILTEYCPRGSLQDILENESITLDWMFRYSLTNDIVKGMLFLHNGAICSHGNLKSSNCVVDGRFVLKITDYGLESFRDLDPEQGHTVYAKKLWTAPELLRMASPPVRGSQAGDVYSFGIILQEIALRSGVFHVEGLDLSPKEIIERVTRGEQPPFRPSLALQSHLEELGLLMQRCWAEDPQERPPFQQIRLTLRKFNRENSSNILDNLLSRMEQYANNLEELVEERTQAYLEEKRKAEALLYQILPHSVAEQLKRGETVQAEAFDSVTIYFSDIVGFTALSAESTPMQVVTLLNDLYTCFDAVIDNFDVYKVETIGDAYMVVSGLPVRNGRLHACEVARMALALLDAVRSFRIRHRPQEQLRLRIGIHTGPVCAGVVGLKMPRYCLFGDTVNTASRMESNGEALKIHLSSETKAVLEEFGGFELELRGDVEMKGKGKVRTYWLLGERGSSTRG
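Compound pre-incubated 30 min at room temperature on GloSensor-loaded HEK293 cells stably carrying hNpr1 and the pGS-40F cGMP biosensor. Stimulation uses hNppA at 0.1 nM final; luminescence is taken at baseline and 20 min post-agonist.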
NPR1 antag cnf: confirmation of human Npr1 natriuretic peptide receptor antagonists. shares compounds with NPR1 antag. HEK293 hNpr1 cGMP GloSensor luminescence, ANP-stimulated. Potency, µM (series often up to 57.6 µM), for inactives: at the top dose activity change, negative = inhibition, most hits filed as inhibitors. 1,400 tested, 76% active; further: nearly all actives have a fitted effect of over 70% in size
NPR2 antag: selectivity test of Npr1 antagonists against human Npr2 | shares compounds with NPR1 antag | HEK293 hNpr2 GloSensor cGMP luminescence, CNP-stimulated | Potency, µM (series often up to 57.6 µM), without a hit: top-dose activity change, negative = inhibition, hits mostly inhibitors | 1,400 tested, 67% active | AID 1347046; further: nearly all actives have a fitted effect of over 70% in size
FLuc inh counter: inhibits firefly luciferase, false Npr1 antagonist flag; 1,400 tested, 0.7% active; purified FLuc enzyme, luminescence, Km substrate; shares compounds with NPR1 antag; AID 1347047; Potency, µM (top dose mostly 57.6 µM), for inactives: top-dose activity change, negative = inhibition, actives largely listed as inhibitors; active means well fitted inhibition curve with a large enough effect; inconclusive means small, poorly fitted or top-dose-only effect; further: 0% is about no effect
GloSensor cGMP: reduces cGMP signal in GloSensor control cells. shares compounds with NPR1 antag. HEK293 GloSensor cGMP, SNP-stimulated, luminescence. Potency, µM (doses to about 57.6 µM), for the others: at the top dose activity change, negative = inhibition, hits mostly inhibitors. 1,400 tested, 69% active. AID 1347051; further: on the % scale 0 is the no-effect control and ±100 the full control effect; nearly all actives have a fitted effect of over 70% in size
Starred values were filed as active, the others as inactive; i = inactive; ? = inconclusive; . = not tested or not shown; [ ] = another dose, or the depositor's remark. Unless noted, the call rests on the fitted dose curve. Potency means the concentration at half of the fitted maximal effect.

SMILES | GPT2 inh | NPR1 antag | NPR1 antag cnf | NPR2 antag | FLuc inh counter | GloSensor cGMP
COc1ccc(-c2nccn3cc(C(=O)NCc4cccnc4)nc23)cc1 | 0.7% | 11.2µM* | 24.3µM* | 19.3µM* | 1.3% | 3.7%
CCc1ccc(CN2CCCC23Cc2ccccc2CNC3=O)s1 (stereo not drawn) | i | . | -20.9% | -5.1% | 4.3% | 0.1%
O=C(c1ccc2[nH]ccc2c1)N1CCC2(CC1)N=C(c1ccc(Br)cc1)NO2 | i | 11.2µM* | 24.3µM* | 13.7µM* | -9.8% | 10.9µM*
O=C1COc2ccc(NCCOc3ccccc3)nc2CN1Cc1ccccc1F | -20.0%[88.5 µM] | 22.4µM* | 31.4µM* | 35.3µM* | 2.5%[86.2 µM] | 31.4µM*
COC(=O)[C@@H]1Cc2c([nH]c3ccccc23)[C@H]2C[C@@H](NCCO)C[C@@H](c3ccccc3F)N21 | 1.1%[88.5 µM] | -14.9%[70.6 µM] | . | . | . | .
Cc1nn2c(c1-c1ccccc1C(C)C)N(Cc1cccc(C(=O)O)c1)CCC2 | 0.0%[88.5 µM] | ? | ? | -22.4%[86.2 µM] | -2.3%[86.2 µM] | -23.2%[86.2 µM]
O=C1[C@@H]2C[C@@H](CN2Cc2ccc(C(F)(F)F)cc2)Oc2ccccc2N1Cc1cccnc1 | 4.5% | -28.5% | ? | -17.8% | -9.0% | -0.9%
CS(=O)(=O)c1ccc(CC(=O)N[C@H](c2ccccn2)C2CC(O)C2)cc1 (stereo partly drawn) | ? | -18.5% | . | . | . | .
COc1cccc(-c2ccccc2NC(=O)C2CCN(Cc3ccc(F)cc3)CC2)c1 | 3.7% | -25.5% | . | . | . | .
CCCCc1cn(CC2CCN(C(=O)c3sc(C)nc3C)CC2)nn1 | 0.4% | 9.8% | . | . | . | .
O=C(C1CCOCC1)N1CCOC[C@H](Oc2cnccn2)C1 | -9.2%[88.5 µM] | 7.7%[70.6 µM] | . | . | . | .
C=CCCC(=O)N1CCOc2c(O)cc(-c3nc4ccccc4s3)cc2C1 | -2.0% | -25.7% | . | . | . | .
O=C1COc2ccc(NCc3cccs3)nc2CN1CCOc1ccccc1 | 2.9%[88.5 µM] | 14.1µM* | 19.8µM* | 22.2µM* | 6.0%[86.2 µM] | 17.7µM*
CCc1[nH]c2c(CNC(=O)c3n[nH]c4c3CCC4)cc(C)cc2c1C | -12.7%[11.5 µM] | -17.1% | . | . | . | .
CC(=O)c1ccc(NC(=O)N[C@H]2CO[C@H]3[C@@H]2OC[C@@H]3n2nnnc2Oc2cccc(N(C)C)c2)cc1 | 3.3% | -28.1% | . | . | . | .
Cc1cnc(C2CCOCC2)n1C1CCN(C(=O)Nc2ccc3c(c2)OCCO3)CC1 | i | 1.8% | . | . | . | .
CC(C)c1ccc(CN2C[C@@H]3[C@H](C2)N(Cc2ccccc2)C(=O)C(C)(C)[S+]3(=O)[O-])cc1 | -10.4% | -1.1% | . | . | . | .
Cn1ncc2c(C(=O)N3CCOCC3)cc(-c3cc(Cl)cc(Cl)c3)nc21 | i | . | . | . | . | .
COc1ccc(CN2CCCCC23Cc2ccccc2CNC3=O)c(OC)n1 (stereo not drawn) | ? | . | ? | 17.2µM* | -0.7% | 3.7%
CN(Cc1ccccc1)Cc1cc(C[C@@H]2CC[C@H](O)[C@@H](CNCc3ccccc3)O2)no1 | i | -1.5% | . | . | . | .
Cc1ccccc1[S+](=O)([O-])N1CC2(CN(CCOc3ccccc3)C(=O)O2)C1 | ? | -18.5%[70.6 µM] | . | . | . | .
O=C1NCc2ccccc2CC12CCCN(Cc1ccc(O)cc1O)C2 (stereo not drawn) | i | . | . | . | . | .
Cc1noc(-c2cn(C3CCCN(C(=O)c4cccc5[nH]ccc45)C3)nn2)n1 (stereo not drawn) | i | -14.6% | . | . | . | .
CC(C)c1noc([C@@H]2C[C@H](NS(=O)(=O)c3ccc(F)cc3)CN2C)n1 | 3.2%[88.5 µM] | -5.8%[70.6 µM] | . | . | . | .
CC1(COc2ccccc2)COc2ccc(C(=O)NCc3ccncc3)cc2N1 (stereo not drawn) | i | ? | . | . | . | .
SMILES | GPT2 inh | NPR1 antag | NPR1 antag cnf | NPR2 antag | FLuc inh counter | GloSensor cGMP
O=C1N[C@H](CC(=O)N2CCC(Cc3ccccc3)CC2)C(=O)Nc2ccccc21 | i | 10µM* | 19.3µM* | 12.2µM* | -0.5% | -19.5%
COCC1CN(C2CCC2)CC12CCN(S(=O)(=O)c1cccnc1)CC2 (stereo not drawn) | i | -15.0% | . | . | . | .
CC(C)Cc1cc(C(=O)NCc2nc(Cc3cccs3)no2)on1 | i | 3.5% | . | . | . | .
O=C1COc2ccc(NCc3cccs3)nc2CN1Cc1ccc(F)cc1 | -7.4%[88.5 µM] | ? | . | . | . | .
CCCc1noc(-c2ccn3c(CNC(=O)c4ccc(F)cc4Cl)nnc3c2)n1 | -3.2% | -27.2% | . | . | . | .
O=C(c1ccccc1)N1CCc2sc(C(=O)N3CCN(c4ccc(F)cc4)CC3)cc2C1 | -7.8% | 7.08µM* | 9.68µM* | 10.9µM* | 0.8% | 6.85µM*
CC1=C(C(=O)OC(C)C)C(c2ccccc2F)N2C(CC(=O)N3CCCC3)=CSC2=N1 (stereo not drawn) | i | ? | ? | ? | 0.9% | ?
CC(C)NC(=O)NC1CCN(C(=O)c2ccc(-c3cccs3)cc2)CC1 | i | . | . | . | . | .
Cc1cnc(C(=O)N2CCCC2c2nc(CCOCC3CCCC3)no2)cn1 (stereo not drawn) | -15.3% | ? | -22.5% | -17.4% | -1.7% | -1.8%
O=C(c1ccc2cc[nH]c2c1)N1CCC2(CC1)N=C(c1cccc(Br)c1)NO2 | 0.5% | ? | . | . | . | .
COc1ccc(C(=O)N[C@H]2CO[C@H]3[C@@H]2OC[C@@H]3n2nnnc2Oc2cccc(N(C)C)c2)cc1 | -14.2% | 7.08µM* | 12.2µM* | 12.2µM* | 2.2% | 9.68µM*
O=C(NCc1cccc(F)c1)c1nc2c(o1)CCN(CC1CCCC1)CC2 | i | -5.4%[70.6 µM] | . | . | . | .
Cc1cc(COc2ccccc2)oc1C(=O)N1CCn2nc(C(C)O)cc2C1 (stereo not drawn) | i | -20.5% | . | . | . | .
O=C(C1CCN(c2nccc(Nc3ccccc3Cl)n2)CC1)N1CCC(c2ncccn2)CC1 | i | . | . | . | . | .
Cc1nn2c(c1-c1ccccc1OCc1ccccc1)N(Cc1ccccc1)CCC2 | -0.2%[88.5 µM] | -21.4%[70.6 µM] | . | . | . | .
O=C(c1cccc(Cn2cccn2)c1)N1CC[C@H](CO)[C@H](O)C1 | 4.9% | -6.4% | . | . | . | .
O=C(c1cccc(F)c1)N1CCC2(CC1)N=C(c1ccc(Br)cc1)NO2 | i | ? | . | . | . | .
